# Reference: PubChem BioAssay (NCATS)
# “And” between values parts separate entries of the source, which are not always exact repeats. Equal entries are not always repeated. Records with an inconclusive call do not appear. A number with no mark means an inactive call. The source made the active and inactive calls. Calls follow the shape of the full dose curve.
# Biological target: Bile acid receptor (Homo sapiens) (UniProt Q96RI1)
# Experiment: qHTS assay for small molecule agonists of farnesoid X receptor signaling (AID 588527);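 also: 0% = vehicle basal and 100% = reference agonist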
# Details: HEK293T FXR-UAS-bla, beta-lactamase ratio, 16 h; activation: hits give high values
# In short: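 Quantitative HTS used FXR-UAS-bla HEK293T cells with 16 h compound incubation at 37 C. EC50 values came from concentration-response curves normalized to chenodeoxycholic acid.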
# Chain of Bile acid receptor (Homo sapiens) (Q96RI1 whole entry, looked up): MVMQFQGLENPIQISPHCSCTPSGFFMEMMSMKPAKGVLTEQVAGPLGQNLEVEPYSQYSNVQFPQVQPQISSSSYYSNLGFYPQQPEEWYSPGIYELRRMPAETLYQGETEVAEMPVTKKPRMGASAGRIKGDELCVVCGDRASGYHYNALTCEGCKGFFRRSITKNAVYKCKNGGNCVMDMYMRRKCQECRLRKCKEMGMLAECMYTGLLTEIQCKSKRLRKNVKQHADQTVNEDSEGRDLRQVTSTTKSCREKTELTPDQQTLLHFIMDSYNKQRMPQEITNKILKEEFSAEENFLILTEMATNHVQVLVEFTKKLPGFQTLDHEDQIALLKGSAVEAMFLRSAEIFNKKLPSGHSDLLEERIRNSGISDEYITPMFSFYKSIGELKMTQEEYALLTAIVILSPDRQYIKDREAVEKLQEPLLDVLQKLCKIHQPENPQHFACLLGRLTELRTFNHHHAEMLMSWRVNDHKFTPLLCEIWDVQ
row,Compound,activation
1,CC#N,-1.26%
2,c1ccc2[nH]cnc2c1,-1.83%
3,CCCCC(CC)COP(=O)(O)OCC(CC)CCCC (stereo not given),-0.5%
4,CC(C)C(=O)OCC(C)(C)C(O)C(C)C (stereo not given),-0.406%
5,Cl[Si](Cl)(Cl)c1ccccc1,0.575%
6,O=S(=O)(O)c1ccc(N=Nc2cc(S(=O)(=O)O)c3ccccc3c2O)c2ccccc12,2.06%
7,O=C1OC(=O)c2ccccc21,1.95%
8,C[Si]1(C)O[Si](C)(C)O[Si](C)(C)O[Si](C)(C)O1,-3.3%
9,CC(C)CCOC(=O)/C=C/c1ccccc1,-2.58%
10,C1=C/CC/C=C/CC/C=C/CC/1,-1.27%
11,NC(=O)/N=N/C(N)=O,-1.16%
12,Nc1cccc2c(=O)[nH][nH]c(=O)c12,1.93%
13,COc1ccc([N+](=O)[O-])cc1N,0.186% and -0.616%
14,CC(=O)Nc1ccc(N=Nc2cc(C)ccc2O)cc1,0.585%
15,O=C(O)c1cccc(C(=O)O)c1,-0.333%
16,CCCCOCC(C)OCC(C)O (stereo not given),5.12%
17,Clc1ccc(Cl)c(Cl)c1Cl,1.31% and 2.13%
18,CCC/C(=N\OCC)C1=C(O)CC(O)(CC(C)S(=O)(=O)CC)CC1=O (stereo not given),0.69%
19,CC(C)[C@@H]1CC[C@@H](C)C[C@H]1O,0.612%
20,c1ccc(SCCSc2ccccc2)cc1,-0.837%

row,Compound,activation
1,Cl[Si](Cl)(c1ccccc1)c1ccccc1,3.41%
2,CC(C)(C)c1n[nH]c(=O)n(N)c1=O,2.05%
3,O=CNc1ccccc1,-1.29%
4,FC(F)(F)c1ccccc1Cl,-1.54%
5,BrC/C=C/CBr,1.2%
6,N[C@@H](Cc1ccccc1)C(=O)O,1.47%
7,CC(=O)CC(C)C,-0.151%
8,CCC(C)=O,-0.657%
9,O=[N+]([O-])c1cc(Cl)c(Cl)c(Cl)c1Cl,-3.36%
10,C=C(C)C(=O)OCC(CC)(COC(=O)C(=C)C)COC(=O)C(=C)C,-1.88%
11,CC(C)(c1cc(Br)c(O)c(Br)c1)c1cc(Br)c(O)c(Br)c1,3.15% and 6.79% and 4.84%
12,CCC(O)C(C)(C)C (stereo not given),0.367%
13,CCNc1cc(O)ccc1C,2%
14,CC(C)c1cccc(C(C)C)c1,-1.96%
15,C/C(Cl)=C/CCl,0.345%
16,CCCCCCCCCCCCOCC1CO1 (stereo not given),-0.164%
17,O=C(OCCOCCOC(=O)c1ccccc1)c1ccccc1,-0.568%
18,OCC(O)CO,-1.04% and -2.12%
19,COC(=O)CCCCC(=O)OC,-2.8% and 3.47% and -2.74%
20,CC(=O)c1cccc([N+](=O)[O-])c1,-1.11%

# Biological target: Peroxisome proliferator-activated receptor delta (Homo sapiens) (UniProt Q03181)
# Sequence (Q03181 whole entry, looked up): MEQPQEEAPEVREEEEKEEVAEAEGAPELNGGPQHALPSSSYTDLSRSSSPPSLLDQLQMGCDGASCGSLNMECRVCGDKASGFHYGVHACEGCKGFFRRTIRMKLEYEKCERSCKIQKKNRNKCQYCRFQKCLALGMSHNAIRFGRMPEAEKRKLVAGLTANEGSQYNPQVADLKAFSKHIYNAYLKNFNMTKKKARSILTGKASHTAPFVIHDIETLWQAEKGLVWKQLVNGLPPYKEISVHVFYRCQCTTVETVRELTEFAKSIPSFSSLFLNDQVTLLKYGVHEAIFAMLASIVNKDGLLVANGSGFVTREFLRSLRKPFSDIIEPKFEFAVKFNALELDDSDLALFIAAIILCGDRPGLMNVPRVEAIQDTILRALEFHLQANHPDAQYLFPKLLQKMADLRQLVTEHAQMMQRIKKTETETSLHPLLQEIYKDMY
# Experiment: qHTS assay for small molecule agonists of peroxisome proliferator-activated receptor delta signaling (AID 588534);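 also: 0% = DMSO basal wells and 100% = positive control agonist at 10 µM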
# Details: HEK293T PPARdelta-UAS-bla, beta-lactamase ratio, 18 h; series mostly up to 76.7 µM; activation: at the top concentration
# In short: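 Agonist-mode beta-lactamase reporter readout (CCF4 dye, 2 h at RT) after 18 h at 37 °C exposure to a titration; Hill-equation fitting gave EC50 and maximal response.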
Compound,activation,outcome
CC#N,-1.96%,–
c1ccc2[nH]cnc2c1,2.59%,–
CCCCC(CC)COP(=O)(O)OCC(CC)CCCC (stereo not given),-4.48%,–
CC(C)C(=O)OCC(C)(C)C(O)C(C)C (stereo not given),1.46%,–
Cl[Si](Cl)(Cl)c1ccccc1,0.851%,–
O=S(=O)(O)c1ccc(N=Nc2cc(S(=O)(=O)O)c3ccccc3c2O)c2ccccc12,3.71%,–
O=C1OC(=O)c2ccccc21,-0.454%,–
C[Si]1(C)O[Si](C)(C)O[Si](C)(C)O[Si](C)(C)O1,-2.09%,–
CC(C)CCOC(=O)/C=C/c1ccccc1,3.03%,–
C1=C/CC/C=C/CC/C=C/CC/1,-2.7%,–
NC(=O)/N=N/C(N)=O,4.75%,–
Nc1cccc2c(=O)[nH][nH]c(=O)c12,4.68%,–
COc1ccc([N+](=O)[O-])cc1N,–,inactive
CC(=O)Nc1ccc(N=Nc2cc(C)ccc2O)cc1,-3.86%,–
O=C(O)c1cccc(C(=O)O)c1,2.56%,–
CCCCOCC(C)OCC(C)O (stereo not given),4.45%,–
Clc1ccc(Cl)c(Cl)c1Cl,–,inactive
CCC/C(=N\OCC)C1=C(O)CC(O)(CC(C)S(=O)(=O)CC)CC1=O (stereo not given),-1.77%,–
CC(C)[C@@H]1CC[C@@H](C)C[C@H]1O,1.51%,–
c1ccc(SCCSc2ccccc2)cc1,16%,–

Compound,activation,outcome
Cl[Si](Cl)(c1ccccc1)c1ccccc1,-1.87%,–
CC(C)(C)c1n[nH]c(=O)n(N)c1=O,-5.5%,–
O=CNc1ccccc1,6.34%,–
FC(F)(F)c1ccccc1Cl,1.82%,–
BrC/C=C/CBr,2.97%,–
N[C@@H](Cc1ccccc1)C(=O)O,-1.24%,–
CC(=O)CC(C)C,-2.19%,–
CCC(C)=O,3.72%,–
O=[N+]([O-])c1cc(Cl)c(Cl)c(Cl)c1Cl,5.13%,–
C=C(C)C(=O)OCC(CC)(COC(=O)C(=C)C)COC(=O)C(=C)C,-4.33%,–
CC(C)(c1cc(Br)c(O)c(Br)c1)c1cc(Br)c(O)c(Br)c1,–,inactive
CCC(O)C(C)(C)C (stereo not given),7.16%,–
CCNc1cc(O)ccc1C,2.73%,–
CC(C)c1cccc(C(C)C)c1,-1.79%,–
C/C(Cl)=C/CCl,-5.25%,–
CCCCCCCCCCCCOCC1CO1 (stereo not given),-1.61%,–
O=C(OCCOCCOC(=O)c1ccccc1)c1ccccc1,-2.93%,–
OCC(O)CO,–,inactive
COC(=O)CCCCC(=O)OC,–,inactive
CC(=O)c1cccc([N+](=O)[O-])c1,7.07%,–
